The source of these data is PubChem BioAssay (EPA / NIEHS).

Experiment [1] has as its target Retinoic acid receptor RXR-alpha (Homo sapiens) (UniProt P19793). As to the kind of experiment: OT_NURR1_NURR1RXRa_0480: Odyssey Thera (OT) 8-hour HEK293T Protein Complementation Assay for Nurr1/retinoid X receptor (RXR) (AID 2283385; active means hit-call score of the fitted dose curve at least 0.9, where 1 is the maximum). In outline: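 HEK293T cells expressing Nurr1 and RXRα fused to reporter fragments were dosed with compound for 8 hours. Complex formation was read as fluorescence intensity and analysed as gain of signal against DMSO as baseline.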

The target is the same in experiment [2]. As to the kind of experiment: OT_NURR1_NURR1RXRa_1440: Odyssey Thera (OT) 24-hour HEK293T Protein Complementation Assay for Nurr1/retinoid X receptor (RXR) (AID 2283386; active means hit-call score of the fitted dose curve at least 0.9, where 1 is the maximum). In outline: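 HEK293T cells were dosed with compound and read 24 h later by fluorescence intensity in a protein-fragment complementation format, where Nurr1–RXRα interaction reconstitutes a split reporter. Activity was fitted as gain of signal relative to DMSO baseline.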

The target in experiment [3] is Peroxisome proliferator-activated receptor gamma (Homo sapiens) (UniProt P37231). As to the kind of experiment: OT_PPARg_PPARgSRC1_0480: Odyssey Thera (OT) 8-hour Protein-Complementation Assay for Peroxisome Proliferator-activated Receptor Gamma / SRC-1 Co-activator (AID 2283387; active means hit-call score of the fitted dose curve at least 0.9, where 1 is the maximum). The method, boiled down:
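HEK293T transiently transfected with PPARg and SRC-1 fused to Venus YFP fragments, compounds 8 h at 37C. Fixed, Draq5-stained cells imaged; nuclear/cytoplasmic 488 nm fluorescence ratio over at least 350 cells per image; gain fitted versus DMSO.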

Experiment [4] shares this target. As to the kind of experiment: OT_PPARg_PPARgSRC1_1440: Odyssey Thera (OT) 24-hour Protein-Complementation Assay for Peroxisome Proliferator-activated Receptor Gamma/ SRC-1 Co-activator (AID 2283388; active means hit-call score of the fitted dose curve at least 0.9, where 1 is the maximum). In outline: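 HEK293T transiently transfected with PPARg/SRC-1 split-Venus YFP fusions 48 h before dosing, then treated 24 h at 37C. Fixed cells imaged; nuclear/cytoplasmic 488 nm fluorescence ratio, gain of signal versus DMSO.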

Read-out in experiment [5]: Tumor necrosis factor receptor superfamily member 6 (Homo sapiens) (UniProt P25445)
Put plainly: LTEA_HepaRG_FAS: Life Technologies and Expression Analysis (LTEA) Assay for Fas cell surface death receptor (FAS) using HepaRG (AID 2283447). The settings on record: mRNA level, 48 h; actives raise or lower the signal. The method, boiled down:
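FAS transcript level was measured by TaqMan qRT-PCR against three housekeeping genes after 48 h chemical exposure. Cells were HepaRG, 0.5% DMSO vehicle, with a top concentration of 100 uM and half-log dilutions over eight points, in duplicate.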

Read-out in experiment [6]: Fatty acid synthase (Homo sapiens) (UniProt P49327)
As to the kind of experiment: LTEA_HepaRG_FASN: Life Technologies and Expression Analysis (LTEA) Assay for Fatty Acid Synthase (FASN) using HepaRG (AID 2283448). Conditions: mRNA level, 48 h; actives raise or lower the signal. The method, boiled down:
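Differentiated human HepaRG cells were exposed for 48 h in serum-free induction medium to eight half-log concentrations up to 100 uM in 0.5% DMSO, in duplicate. FASN mRNA was quantified by TaqMan qRT-PCR, normalized to ACTB/GAPDH/POLR2A, and fitted bidirectionally against DMSO.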

Read-out in experiment [7]: Cyclin D2 (CCND2), CCND2 (gene 894)
Put plainly: LTEA_HepaRG_CCND2: Life Technologies and Expression Analysis (LTEA) Assay for Cyclin D2 (CCND2) using HepaRG (AID 2283449). Conditions: mRNA level, 48 h; actives raise or lower the signal. In outline:
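Read-out is CCND2 mRNA level measured by qRT-PCR in human HepaRG liver cells and normalised to three housekeeping genes. Chemicals were applied for 48 h at up to 100 uM, with gain or loss fitted relative to 0.5% DMSO.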

Read-out in experiment [8]: Cyclin Dependent Kinase Inhibitor 1A (CDKN1A), CDKN1A (gene 1026)
As to the kind of experiment: LTEA_HepaRG_CDKN1A: Life Technologies and Expression Analysis (LTEA) Assay for Cyclin Dependent Kinase Inhibitor 1A (CDKN1A) using HepaRG (AID 2283450). Conditions: mRNA level, 48 h; actives raise or lower the signal. In outline:
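Differentiated HepaRG cells in serum-free induction medium, exposed 48 h in duplicate to eight half-log concentrations up to 100 uM in 0.5% DMSO. mRNA measured by TaqMan qRT-PCR, normalized to ACTB, GAPDH, POLR2A; bidirectional fit versus DMSO.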

Read-out in experiment [9]: Cyclin D1 (CCND1), CCND1 (gene 595)
As to the kind of experiment: LTEA_HepaRG_CCND1: Life Technologies and Expression Analysis (LTEA) Assay for Cyclin D1 (CCND1) using HepaRG (AID 2283451).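 On AC50: TaqMan qRT-PCR transcript level normalised to ACTB GAPDH and POLR2A housekeeping genes.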 Conditions: mRNA level, 48 h; actives raise or lower the signal. In outline:
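Differentiated HepaRG cells exposed 48 h in serum-free induction medium to eight half-log concentrations from 100 uM top, 0.5% DMSO, duplicates. CCND1 mRNA measured by Fluidigm TaqMan qRT-PCR, normalised to ACTB, GAPDH, POLR2A; bidirectional fit.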

Read-out in experiment [10]: catalase (CAT), CAT (gene 847)
Put plainly: LTEA_HepaRG_CAT: Life Technologies and Expression Analysis (LTEA) Assay for catalase (CAT) using HepaRG (AID 2283452).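 On AC50: TaqMan qRT-PCR signal normalized to ACTB GAPDH and POLR2A housekeeping genes.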 The settings on record: mRNA level, 48 h; actives raise or lower the signal. The method, boiled down: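 Expression of CAT was quantified by TaqMan qRT-PCR with ACTB/GAPDH/POLR2A normalization after 48 h chemical exposure of HepaRG. Eight-point half-log series, top 100 uM, in 0.5% DMSO; gain or loss fitted against vehicle.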

A short description of experiment [11]: CEETOX_H295R_11DCORT: CeeTox H295R High-throughput Steroidogenesis Assay for 11-Deoxycortisol (11DCORT) (AID 2283432).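 On AC50: 11-deoxycortisol secreted into the medium measured by LC-MS/MS.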 The settings on record: actives raise or lower the signal. In outline: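 H295R cells prestimulated 48 h with 10 uM forskolin, then exposed 48 h to chemical in 0.1% DMSO. 11-Deoxycortisol in medium quantified by HPLC-MS/MS after MTBE extraction; bidirectional fit versus DMSO. MTT viability read in same wells.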

Experiment [12] in a line: CEETOX_H295R_OHPREG: CeeTox H295R High-throughput Steroidogenesis Assay for OH-Pregnenolone (OHPREG) (AID 2283434). Conditions: actives raise or lower the signal. In outline:
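Hormone levels in spent medium were measured by tandem mass spectrometry following liquid-liquid extraction. Cells (H295R) had been forskolin-stimulated (10 uM, 48 h) before a 48 h chemical exposure at 0.1% DMSO, with activity fitted in both directions against DMSO.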

The nature of experiment [13]: CEETOX_H295R_OHPROG: CeeTox H295R High-throughput Steroidogenesis Assay for OH-Progesterone (OHPROG) (AID 2283435). The settings on record: actives raise or lower the signal. In outline: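 H295R human adrenal cells were prestimulated 48 h with 10 uM forskolin, then exposed 48 h to test chemical (0.1% DMSO final). 17alpha-hydroxyprogesterone in medium was measured by HPLC-MS/MS after MTBE extraction; bidirectional fitting vs DMSO.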

Experiment [14] is described as follows: CEETOX_H295R_ANDR: CeeTox H295R High-throughput Steroidogenesis Assay for Androstenedione (ANDR) (AID 2283436). The settings on record: actives raise or lower the signal. In outline:
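Read-out is androstenedione secreted into medium, measured by tandem mass spectrometry after liquid-liquid extraction. Cells were H295R, dosed for 48 h per modified OECD 456; activity fitted in both directions relative to DMSO.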

A short description of experiment [15]: CEETOX_H295R_CORTIC: CeeTox H295R High-throughput Steroidogenesis Assay for Corticosterone (CORTIC) (AID 2283437).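 Further: corticosterone secreted into medium quantified by mass spectrometry.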 Conditions: actives raise or lower the signal. The method, boiled down: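 Corticosterone secreted into medium is measured by reverse-phase HPLC with tandem MS following liquid-liquid extraction. Cells are forskolin-stimulated (10 uM, 48 h) before 48 h test exposure; activity fitted in both directions against DMSO.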

Experiment [16] in a line: CEETOX_H295R_CORTISOL: CeeTox H295R High-throughput Steroidogenesis Assay for Cortisol (AID 2283438).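 Further: cortisol secreted into medium quantified by LC-MS/MS.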 The settings on record: actives raise or lower the signal. The method, boiled down: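 H295R human adrenal cells were prestimulated 48 h with 10 uM forskolin, then exposed 48 h to test chemical (0.1% DMSO final). Medium cortisol was quantified by HPLC-MS/MS after MTBE extraction; bidirectional fitting relative to DMSO baseline.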

The nature of experiment [17]: CEETOX_H295R_DOC: CeeTox H295R High-throughput Steroidogenesis Assay for DOC (AID 2283439). Conditions: actives raise or lower the signal. The method, boiled down:
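H295R adrenal cells prestimulated 48 h with 10 uM forskolin, then exposed 48 h to test chemical (0.1% DMSO final). Medium 11-deoxycorticosterone extracted with MTBE, quantified by HPLC-MS/MS; bidirectional fit versus DMSO baseline; MTT viability in same wells.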

Experiment [18] can be described thus: CEETOX_H295R_PROG: CeeTox H295R High-throughput Steroidogenesis Assay for Progesterone (PROG) (AID 2283442).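 Further: human H295R adrenal cells primed with 10 µM forskolin before dosing.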 Conditions: actives raise or lower the signal. The method, boiled down:
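H295R adrenal cells prestimulated 48 h with 10 uM forskolin, then exposed 48 h to test chemical in 0.1% DMSO. Progesterone in medium quantified by HPLC-MS/MS after MTBE extraction; viability checked by MTT in same wells.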

Experiment [19] can be described thus: CEETOX_H295R_ESTRADIOL: CeeTox H295R High-throughput Steroidogenesis Assay for Estradiol (AID 2283440).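 Further: estradiol secreted into medium quantified by LC-MS/MS after dansyl derivatisation.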 The settings on record: actives raise or lower the signal. The method, boiled down:
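H295R cells pre-stimulated 48 h with 10 uM forskolin, then exposed 48 h to chemical in 0.1% DMSO. Medium estradiol quantified by MTBE extraction, dansyl derivatisation and HPLC-MS/MS; bidirectional fit versus DMSO; MTT viability required >/=70%.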

Experiment [20] can be described thus: CEETOX_H295R_ESTRONE: CeeTox H295R High-throughput Steroidogenesis Assay for Estrone (AID 2283441).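 Further: estrone secreted into medium measured by LC-MS/MS after dansyl derivatization.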 The settings on record: actives raise or lower the signal. The method, boiled down:
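H295R cells; 48 h forskolin (10 uM) prestimulation; 48 h compound exposure, 0.1% DMSO final. Medium estrone: MTBE extraction, dansyl derivatization, HPLC-MS/MS. Bidirectional fit vs DMSO.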

Molecules are shown by their SMILES. Values joined by “and” are separate entries in the source; they are usually repeats but may differ in a detail not shown here. Equal values may be shown once. Results filed as inconclusive are left out. A structure can be active in one record and inactive in another. Active and inactive are the calls of the source. How the source made its calls, unless noted: active means hit-call score of the fitted dose curve at least 0.9, where 1 is the maximum; inactive means score below 0.9.

In general, AC50 refers to the midpoint of the concentration-response curve, whichever way the signal moves.

Fatty acid synthase (Homo sapiens), sequence (P49327 whole entry, looked up): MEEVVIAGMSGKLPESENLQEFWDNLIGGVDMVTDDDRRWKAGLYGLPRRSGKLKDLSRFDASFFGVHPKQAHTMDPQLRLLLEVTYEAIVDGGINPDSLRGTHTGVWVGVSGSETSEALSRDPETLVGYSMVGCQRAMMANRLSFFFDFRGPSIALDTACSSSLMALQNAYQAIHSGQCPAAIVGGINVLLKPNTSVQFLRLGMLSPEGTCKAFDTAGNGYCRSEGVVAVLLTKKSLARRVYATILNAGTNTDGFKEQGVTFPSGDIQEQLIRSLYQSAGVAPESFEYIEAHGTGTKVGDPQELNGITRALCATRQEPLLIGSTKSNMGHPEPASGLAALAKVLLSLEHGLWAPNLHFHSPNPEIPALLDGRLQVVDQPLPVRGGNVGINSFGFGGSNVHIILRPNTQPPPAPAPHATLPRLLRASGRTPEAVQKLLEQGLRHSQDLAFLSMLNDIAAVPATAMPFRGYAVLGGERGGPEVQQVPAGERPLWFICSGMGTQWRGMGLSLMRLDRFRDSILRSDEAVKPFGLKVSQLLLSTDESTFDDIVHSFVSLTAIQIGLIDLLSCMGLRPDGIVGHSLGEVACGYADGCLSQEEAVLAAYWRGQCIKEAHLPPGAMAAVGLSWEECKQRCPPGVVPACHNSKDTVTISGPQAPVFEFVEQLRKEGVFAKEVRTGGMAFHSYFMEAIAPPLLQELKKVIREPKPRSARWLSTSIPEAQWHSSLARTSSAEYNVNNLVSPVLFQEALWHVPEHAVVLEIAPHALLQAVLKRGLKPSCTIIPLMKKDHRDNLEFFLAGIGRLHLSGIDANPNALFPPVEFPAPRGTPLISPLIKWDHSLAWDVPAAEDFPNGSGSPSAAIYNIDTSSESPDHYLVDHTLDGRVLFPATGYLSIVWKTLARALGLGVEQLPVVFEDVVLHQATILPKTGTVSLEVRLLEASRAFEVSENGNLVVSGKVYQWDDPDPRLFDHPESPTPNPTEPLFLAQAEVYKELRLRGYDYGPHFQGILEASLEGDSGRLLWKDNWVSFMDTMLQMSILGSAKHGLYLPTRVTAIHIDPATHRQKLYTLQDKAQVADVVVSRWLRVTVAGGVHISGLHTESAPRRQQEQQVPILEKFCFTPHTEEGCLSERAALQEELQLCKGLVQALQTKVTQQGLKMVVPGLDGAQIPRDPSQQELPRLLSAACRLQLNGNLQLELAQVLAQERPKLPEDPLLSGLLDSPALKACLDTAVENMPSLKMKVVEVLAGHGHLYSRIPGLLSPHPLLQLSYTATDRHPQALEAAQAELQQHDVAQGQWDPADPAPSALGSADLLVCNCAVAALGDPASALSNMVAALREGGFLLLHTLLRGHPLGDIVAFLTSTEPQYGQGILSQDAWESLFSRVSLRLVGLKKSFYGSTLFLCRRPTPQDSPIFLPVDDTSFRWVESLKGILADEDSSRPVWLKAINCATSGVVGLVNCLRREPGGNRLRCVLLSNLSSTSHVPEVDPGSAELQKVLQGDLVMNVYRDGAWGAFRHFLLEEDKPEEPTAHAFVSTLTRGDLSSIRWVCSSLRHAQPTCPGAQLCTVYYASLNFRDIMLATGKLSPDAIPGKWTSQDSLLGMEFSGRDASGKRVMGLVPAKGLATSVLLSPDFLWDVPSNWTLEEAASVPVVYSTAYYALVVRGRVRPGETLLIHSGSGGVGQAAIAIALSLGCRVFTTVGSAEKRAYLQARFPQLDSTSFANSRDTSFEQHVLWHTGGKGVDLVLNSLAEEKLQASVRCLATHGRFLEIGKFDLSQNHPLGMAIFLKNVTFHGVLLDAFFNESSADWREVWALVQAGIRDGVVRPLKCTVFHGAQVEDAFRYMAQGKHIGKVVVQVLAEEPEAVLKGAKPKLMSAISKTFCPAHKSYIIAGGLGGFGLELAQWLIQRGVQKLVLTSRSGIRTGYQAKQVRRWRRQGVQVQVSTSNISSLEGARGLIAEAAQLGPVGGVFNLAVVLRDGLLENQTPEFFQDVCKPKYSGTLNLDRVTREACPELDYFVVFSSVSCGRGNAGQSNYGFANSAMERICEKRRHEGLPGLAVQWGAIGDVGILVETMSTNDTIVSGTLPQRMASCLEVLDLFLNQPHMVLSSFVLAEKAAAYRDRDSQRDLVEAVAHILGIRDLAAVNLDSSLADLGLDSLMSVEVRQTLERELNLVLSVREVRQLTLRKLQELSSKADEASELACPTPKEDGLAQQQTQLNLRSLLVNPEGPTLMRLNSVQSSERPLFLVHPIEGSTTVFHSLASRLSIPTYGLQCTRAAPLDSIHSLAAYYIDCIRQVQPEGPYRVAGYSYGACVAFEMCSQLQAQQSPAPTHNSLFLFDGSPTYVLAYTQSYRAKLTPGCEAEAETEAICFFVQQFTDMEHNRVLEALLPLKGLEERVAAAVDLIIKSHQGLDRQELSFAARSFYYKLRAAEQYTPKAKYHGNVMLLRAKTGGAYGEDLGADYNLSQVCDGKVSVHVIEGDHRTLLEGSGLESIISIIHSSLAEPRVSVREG
Retinoic acid receptor RXR-alpha (Homo sapiens), sequence (P19793 whole entry, looked up, the tested form may be a part): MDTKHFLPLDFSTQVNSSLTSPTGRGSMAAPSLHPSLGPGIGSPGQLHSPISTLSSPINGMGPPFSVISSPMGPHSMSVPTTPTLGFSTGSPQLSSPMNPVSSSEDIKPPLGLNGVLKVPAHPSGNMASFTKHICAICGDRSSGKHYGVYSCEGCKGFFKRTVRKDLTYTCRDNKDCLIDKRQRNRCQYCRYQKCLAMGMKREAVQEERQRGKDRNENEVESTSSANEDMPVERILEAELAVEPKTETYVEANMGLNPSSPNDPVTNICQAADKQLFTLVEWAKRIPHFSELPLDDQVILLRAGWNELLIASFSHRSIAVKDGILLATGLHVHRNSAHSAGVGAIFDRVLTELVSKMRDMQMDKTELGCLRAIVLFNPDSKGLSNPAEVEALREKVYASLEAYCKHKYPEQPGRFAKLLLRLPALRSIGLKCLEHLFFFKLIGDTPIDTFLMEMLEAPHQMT
Peroxisome proliferator-activated receptor gamma (Homo sapiens), sequence (P37231 whole entry, looked up, the tested form may be a part): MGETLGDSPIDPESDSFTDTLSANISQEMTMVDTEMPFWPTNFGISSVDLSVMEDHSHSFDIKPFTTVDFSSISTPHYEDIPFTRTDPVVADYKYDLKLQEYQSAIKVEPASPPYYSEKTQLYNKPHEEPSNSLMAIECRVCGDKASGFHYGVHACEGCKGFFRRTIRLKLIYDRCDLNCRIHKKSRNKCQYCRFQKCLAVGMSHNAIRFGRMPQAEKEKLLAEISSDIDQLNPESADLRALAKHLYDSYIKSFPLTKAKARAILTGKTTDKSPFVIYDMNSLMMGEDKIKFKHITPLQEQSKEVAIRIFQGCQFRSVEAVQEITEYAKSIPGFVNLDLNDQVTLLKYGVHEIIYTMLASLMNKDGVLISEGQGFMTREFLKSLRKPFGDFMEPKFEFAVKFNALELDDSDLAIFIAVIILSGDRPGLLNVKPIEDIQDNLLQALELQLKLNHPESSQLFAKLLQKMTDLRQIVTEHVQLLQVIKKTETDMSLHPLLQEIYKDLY

On to `Brc1ccc(Oc2ccccc2)cc1`, for which the molecule was classed as inactive in [1], in [2], in [3], in experiment [4], in experiment [5] and in experiment [6]. Besides, the molecule was called inactive in experiment [7], in experiment [8], in experiment [9] and in experiment [10].
For the molecule `COC(=O)Nc1nc2ccccc2[nH]1`, the outcome in experiment [1], in experiment [2], in experiment [3], in experiment [4], in experiment [5] and in experiment [6] was inactive. The molecule was called inactive in experiment [8], in experiment [9] and in experiment [10].
As for `c1ccc(C2CO2)cc1` (stereo unspecified), the result in experiment [1], in [2], in [3], in experiment [4], in experiment [6] and in experiment [7] was inactive. Moreover, the outcome in [8], in experiment [9] and in experiment [10] was inactive.
For the molecule `Nc1ccc(Cl)cc1N`, the AC50 in experiment [1] is 39.2 µM (active); in [2], 31.3 µM (active); in [3] it was 45.3 µM (active); in [12] it was 1.41 µM (active); in experiment [18], 1.89 µM (active); in [6], 37.9 µM (active). Moreover, the values for the AC50 in [8] and in experiment [10] were 11.4 µM (active) and 18.7 µM (active), respectively. In addition, the call in experiment [1], in [2], in experiment [3], in experiment [4], in [11] and in [13] was inactive. In addition, the outcome in experiment [14], in experiment [15], in [16], in experiment [17], in [7] and in [9] was inactive.
With `COC(=O)c1ccccc1N`, the molecule was classed as inactive in [1], in experiment [2], in experiment [3], in experiment [4], in experiment [5] and in experiment [6]. For the same molecule, the call in experiment [7], in experiment [8], in experiment [9] and in [10] was inactive.
Consider `ClCCOCCCl`, for which the outcome in experiment [1], in experiment [2], in experiment [3], in experiment [4], in [5] and in experiment [6] was inactive. Further, the result in [8], in [9] and in experiment [10] was inactive.
As for `CCCCCCCCCCCCCN1CC(C)OC(C)C1` (stereo unspecified), the AC50 in [1] was 72.5 µM (active); in experiment [2], 81.7 µM (active); in experiment [11], 9.71 µM (active); in [12], 12.5 µM (active); in [13], 17.6 µM (active); in experiment [17], 6.39 µM (active). For the same molecule, the AC50 in experiment [18] was 8.46 µM (active). Moreover, the outcome in experiment [2], in experiment [4], in [15], in experiment [16], in experiment [19] and in experiment [20] was inactive. The call in experiment [5], in experiment [6], in experiment [7], in experiment [8], in experiment [9] and in experiment [10] was inactive.
In the case of `Cc1cccc(N)c1N`, the AC50 is 33.9 µM (active) in experiment [1]; 31.9 µM (active) and 66.9 µM (active) in experiment [3]; 27 µM (active) in [12]; 18.5 µM (active) in experiment [13]; 15.4 µM (active) in experiment [18]; 33.4 µM (active) in experiment [6]. For the same molecule, the concentration at half-maximal activity (AC50) in experiment [9] and in experiment [10] was 50 µM (active) each time. The outcome in experiment [1], in experiment [2], in [4], in [11], in experiment [15] and in experiment [16] was inactive. Besides, the call in experiment [17] and in [8] was inactive.
`OCCOCCO`: the molecule was called inactive in experiment [1], in experiment [2], in experiment [3], in experiment [4], in experiment [6] and in [7]. Also, the outcome in [8], in experiment [9] and in experiment [10] was inactive.
